# Bioassay records (PubChem)
# Coupling enz = counter-screen for Giardia aldolase inhibitors: coupling enzyme system. coupling enzyme system counterscreen, AmpLite Red fluorescence. activity change, negative = inhibition, % at 58.2 µM, hits read low. 290,000 compounds, 0.67% hits. AID 2472; in the data active = activity change below about -30%
#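 Coupling enzymes only (glyceraldehyde-3-phosphate) + compound, at 57.5 uM final, 10 min RT; add substrate/coupling/AmpLite Red mix, 20 min RT; fluorescence ex 525/em 598 nm. Actives flag coupling-system interference.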
# aGlu spleen mod = inhibits or activates alpha-glucosidase in human spleen homogenate | P10253 | human spleen homogenate, 4-MU-alpha-glucoside fluorescence | Potency, µM (titrated, usually from 79.9 µM), without a hit: at the highest dose activity change, negative = inhibition, actives largely listed as inhibitors | 240,000 compounds, 0.006% hits;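 also: potency is read from the fitted curve at half-maximal effect; 0% = enzyme with vehicle and -100% = no enzyme basal signal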
#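 Enzyme source: human spleen homogenate, 1 ug/well. Buffer 50 mM citric acid/K phosphate pH 5.0, 0.01% Tween-20. 4-MU-alpha-glucoside 1 mM; 37 C x 40 min; NaOH/glycine stop; fluorescence.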
# GAA glycogen = GAA glycogen-cleavage inhibition or activation; P10253; recombinant GAA, glycogen substrate, Amplex Red glucose oxidase fluorescence; 300,000 compounds, 0.38% hits; Potency, µM (doses to about 76.4 µM), without a hit: top-dose activity change, negative = inhibition, most hits filed as inhibitors; AID 2100;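 also: potency is read from the fitted curve at half-maximal effect; 0% = full enzyme reaction and -100% = no-enzyme basal signal; the screen sought inhibitors and activators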
#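 Recombinant enzyme (4 nM final) with compounds titrated up to 77 uM and bovine liver glycogen (30 ug) in citrate pH 5.0, 0.01% Tween-20, 37 C 40 min. Released glucose detected by Amplex Red/glucose oxidase (Ex 573/Em 610); AC50 from Hill fits.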
# B2AR arrestin = beta2AR (human) beta-arrestin recruitment activity; P07550; beta-arrestin recruitment to beta2AR, cell-based reporter; Potency, µM (top dose mostly 46.1 µM), for inactives: at the top dose activation, actives largely listed as activators; 330,000 compounds, 0.02% hits; AID 492947;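 also: potency is read from the fitted curve at half-maximal effect; 0% = DMSO controls and full agonism = EC100 isoproterenol or metaproterenol; nearly all actives have a fitted effect of over 65% in size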
# Target sequence (P07550 whole entry, looked up): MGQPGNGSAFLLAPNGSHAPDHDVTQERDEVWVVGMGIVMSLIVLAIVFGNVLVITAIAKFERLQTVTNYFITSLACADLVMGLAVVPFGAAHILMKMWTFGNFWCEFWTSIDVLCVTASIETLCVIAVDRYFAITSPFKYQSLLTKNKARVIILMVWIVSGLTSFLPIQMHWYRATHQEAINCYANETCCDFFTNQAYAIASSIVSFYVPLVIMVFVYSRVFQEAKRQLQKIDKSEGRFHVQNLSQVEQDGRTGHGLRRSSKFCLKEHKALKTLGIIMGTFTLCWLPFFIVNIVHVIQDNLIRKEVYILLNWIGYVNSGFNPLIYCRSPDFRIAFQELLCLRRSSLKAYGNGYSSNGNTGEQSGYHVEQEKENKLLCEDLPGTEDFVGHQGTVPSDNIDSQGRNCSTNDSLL
# GAA inhib = inhibitors of human lysosomal alpha-glucosidase; Potency, µM (titrated, usually from 76.9 µM), inactives show at the highest dose activity change, negative = inhibition, usual class: inhibitors; AID 1466; 200,000 compounds, 0.005% hits; purified human GAA, 4-MU-alpha-glucoside fluorescence;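 also: potency is read from the fitted curve at half-maximal effect; plate controls were uninhibited enzyme wells for no effect and no-enzyme background for full effect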
#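 Human alpha-glucosidase, 4 nM, pre-mixed with test compounds before 400 uM 4-methylumbelliferyl substrate; 20 min room temperature at pH 5.0. Fluorescence read after pH 10 stop; AC50 values from Hill-equation fits.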
# The depositor's hits bear a star; u = inconclusive; x = no result given; [ ] = another dose, or the depositor's remark. This is a sample that favours compounds with a hit; in the whole collection about 0.85% have one here. Unless noted, calls follow the shape of the dose curve; as a rule, active = well fitted curve in the direction sought with a large enough effect; inconclusive = small, poorly fitted or top-dose-only effect, or another doubt; inactive = no such curve, though single readings can be large; an effect the other way counts as inactive or inconclusive. Unless noted, % is scaled to controls: 0 for no effect and ±100 for the full control effect.
SMILES,Coupling enz,aGlu spleen mod,GAA glycogen,B2AR arrestin,GAA inhib
COc1ccccc1NC(=O)Nc1nn(C)c2cccc(N(C)C)c12,-34*,-2%,-12%,-1%,x
CCOC(=O)c1ccc(N2C(=O)CC(NNC(=O)c3ccc(Br)s3)C2=O)cc1 (configuration not stated),6,-2%,u,-2%,x
Cc1ccc(Nc2c(-c3ccc(N4CCOCC4)cc3)nc3ncccn23)c(C)c1,-1,4%,32µM*,-1%,3%
COC(=O)CCC(=O)OC1(C)C(=O)C2=CN(Cc3ccco3)C(c3ccc(OC)cc3)=CC2=C(Br)C1=O (configuration not stated),0,8%[17.4 µM],x,x,x
Cc1cc(C)c[n+](C2=C([O-])c3ccccc3C(=O)/C2=N\S(=O)(=O)c2cccs2)c1,0,-8%,6%,1%,0%
N#C/C(=C/c1ccc(N2CCOCC2)o1)c1ccc(Cl)cc1,-47*,-2%,-12%,11%,-10%
CC(C)(C)/C(O)=C/c1nc2cc(Cl)ccc2oc1=O,0,3%,3.2µM*,-1%,x
CCCc1[nH]nc2c1C(c1cc(OC)cc(OC)c1)C(C#N)=C(N)O2 (configuration not stated),-12,-1%,-22%,0%,1%
C/C(Cn1nnc([N+](=O)[O-])n1)=N\NC(=O)c1ccccc1,-40*,4%,-12%,0%,-9%
CC(=O)C[C@@H](O)CC(=O)[C@@H]1OC(=O)[C@H](C)CCCCc2ccccc21,x,x,x,0%,x
COc1cc(NCCCCCCCN)c2ncccc2c1,-37*,-5%,18%,0%,4%
COc1ccc(S(=O)(=O)N(CC(=O)Nc2cccnc2)c2ccc(C)cc2)cc1OC,x,x,-12%[76.3 µM],x,x
S=C(Nc1ccc2nc(-c3ccccn3)c(-c3ccccn3)nc2c1)N1CCCCC1,-2,-2%,14%,0%,10%
CC(C)N(Cc1ccccc1)S(=O)(=O)c1cccs1,-9,x,3%,0%,x
O=C1S/C(=C\c2ccc(N3CCOCC3)o2)C(=O)N1Cc1ccc(F)cc1,-36*,-3%,-1%,-1%,-10%
CCCOC(=O)c1ccc(Nc2nc3ccccc3nc2-n2nc(C)cc2C)cc1,x,x,17%[76.3 µM],x,x
COC(=O)c1cc2oc3ccccc3c2n1CC(=O)Nc1ccc(C)cc1C,x,x,-2%[76.3 µM],x,x
COc1ccccc1NC(=O)c1c(N=Cc2c(O)ccc3ccccc23)cnn1C,-40*,6%,5%,0%,x
CCN(CC)CCNC(=O)CCCCn1c(=S)[nH]c2c([nH]c3ccc(OC)cc32)c1=O,-3,6%,25µM*,0%,-10%
COc1ccc(CCN(C)CCCN2CCc3cc(OC)c(OC)cc3CC2=O)cc1OC,0,2%,x,x,x
Nc1ccc(O)cc1C(=O)OCC(=O)C12CC3CC(CC(C3)C1)C2,-47*,-7%,16µM*,-1%,u
CC(=O)OC[C@@H]1O[C@@H](O/N=C2/C[C@@H](O)[C@@H](O)[C@@H]3[C@@H]4C(=O)N(C[C@@H]5CCCO5)C(=O)[C@H]4CC[C@@H]23)[C@H](OC(C)=O)[C@H](OC(C)=O)[C@@H]1OC(C)=O,0,5%[17.4 µM],x,x,x
O=C1/C(=C/c2ccc(O)c(O)c2)Oc2ccccc21,-10,2%,x,x,x
C/C(=N\NC(=O)c1ccccc1F)c1ccc2c(c1)Nc1ccccc1S2,3,-2%,25µM*,-1%,0%
COc1ccc2nc(-c3ccco3)c(-c3ccco3)nc2c1,-32*,-4%,-15%,0%,9%
Brc1ccc2nc(-c3ccccc3)c(Nc3ccc4c(c3)OCO4)n2c1,x,x,-8%[76.3 µM],x,x
O=C(Nc1ccccc1)c1ccc2nc(-c3ccco3)c(-c3ccco3)nc2c1,-38*,13%,-14%,1%,0%
O=C(O)Cc1coc2ccc3ccccc3c12,0,0%,4%,1%,1%
COc1ccc2nc3ccccc3nc2c1NC(=O)c1ccc(Cl)cc1Cl,-33*,-6%,12%,-1%,-9%
